# In article PMC7862700, “An all-to-all approach to the identification of sequence-specific readers for epigenetic DNA modifications on cytosine”:
# Key:
# Experiment in all cases: DAPPL (digital affinity profiling via proximity ligation, sequencing); 10 mM Tris-HCl pH 7.5, 50 mM NaCl, 1 mM DTT, 4% glycerol, room temperature, 30 min; GST-TFs on glutathione beads, 16-mer random dsDNA library, 0.1% formaldehyde crosslink after washing; high values mean tight binding
# FEV = target: T1, FEV (Homo sapiens, UniProt Q99581 1-238); settings: protein: recombinant; tags: N-terminal GST; dsDNA, one strand shown
# T1 sequence: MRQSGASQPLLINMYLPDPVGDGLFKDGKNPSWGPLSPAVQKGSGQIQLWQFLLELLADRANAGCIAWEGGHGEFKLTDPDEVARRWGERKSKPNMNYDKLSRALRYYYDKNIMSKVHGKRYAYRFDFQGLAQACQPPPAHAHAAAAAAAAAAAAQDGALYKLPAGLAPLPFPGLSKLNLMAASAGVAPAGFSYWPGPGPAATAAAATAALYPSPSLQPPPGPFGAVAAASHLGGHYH
# How it was run: (§1)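 Binding signal is each hexamer's read frequency for a factor divided by its frequency in the tag-only sample. The factors were GST-fused human transcription factors from yeast, captured on glutathione beads, DNA-barcoded and pooled with that sample. Pools were incubated with 200 nmole of a random double-stranded 16-mer DNA library in Tris/NaCl/DTT/glycerol buffer at room temperature for 30 min, then washed, crosslinked with 0.1% formaldehyde, proximity-ligated with BsaI/T4 ligase (1 h, 37 °C), PCR-amplified and sequenced on an Illumina NextSeq500.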
# ETV5 = ETV5 (Homo sapiens, UniProt P41161 1-510); settings: protein: recombinant; tags: N-terminal GST; dsDNA, one strand shown
# Sequence of ETV5 (P41161 whole entry): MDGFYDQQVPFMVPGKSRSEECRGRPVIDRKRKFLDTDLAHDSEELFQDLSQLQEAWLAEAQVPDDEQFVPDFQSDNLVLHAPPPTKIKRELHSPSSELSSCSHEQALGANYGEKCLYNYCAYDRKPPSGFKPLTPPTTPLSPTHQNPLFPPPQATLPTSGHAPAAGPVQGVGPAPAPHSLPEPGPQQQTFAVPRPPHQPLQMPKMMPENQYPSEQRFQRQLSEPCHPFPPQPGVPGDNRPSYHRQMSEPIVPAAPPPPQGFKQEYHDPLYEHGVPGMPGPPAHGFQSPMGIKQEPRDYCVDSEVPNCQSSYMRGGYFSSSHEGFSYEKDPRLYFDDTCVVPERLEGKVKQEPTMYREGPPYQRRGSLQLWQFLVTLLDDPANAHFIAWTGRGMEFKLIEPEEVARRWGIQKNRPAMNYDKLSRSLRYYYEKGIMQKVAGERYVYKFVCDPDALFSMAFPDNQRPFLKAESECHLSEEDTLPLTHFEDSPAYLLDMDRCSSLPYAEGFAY
# How it was run: as §1
# HSF1 = HSF1 (Homo sapiens, UniProt Q00613 1-529); settings: protein: recombinant; tags: N-terminal GST; chain copies: 3; dsDNA, one strand shown
# Sequence of HSF1 (Q00613 whole entry): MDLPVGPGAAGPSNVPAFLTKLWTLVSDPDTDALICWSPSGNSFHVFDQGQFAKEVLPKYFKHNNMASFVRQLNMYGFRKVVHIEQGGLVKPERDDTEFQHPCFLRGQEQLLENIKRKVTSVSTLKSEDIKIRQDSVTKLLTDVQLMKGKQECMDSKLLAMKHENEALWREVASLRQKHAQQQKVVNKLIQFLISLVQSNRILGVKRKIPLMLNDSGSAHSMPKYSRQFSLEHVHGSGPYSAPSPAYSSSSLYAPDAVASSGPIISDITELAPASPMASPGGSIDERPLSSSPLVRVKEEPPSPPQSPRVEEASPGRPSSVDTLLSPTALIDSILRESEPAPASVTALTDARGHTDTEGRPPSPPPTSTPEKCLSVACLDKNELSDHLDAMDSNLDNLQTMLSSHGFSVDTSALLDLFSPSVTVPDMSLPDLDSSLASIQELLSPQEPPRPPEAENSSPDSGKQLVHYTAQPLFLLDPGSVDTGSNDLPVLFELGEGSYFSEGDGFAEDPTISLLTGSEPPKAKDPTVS
# How it was run: as §1
# SPIC = target: T2, SPIC (Homo sapiens, UniProt Q8N5J4 1-248); settings: protein: recombinant; tags: N-terminal GST; dsDNA, one strand shown
# T2 sequence: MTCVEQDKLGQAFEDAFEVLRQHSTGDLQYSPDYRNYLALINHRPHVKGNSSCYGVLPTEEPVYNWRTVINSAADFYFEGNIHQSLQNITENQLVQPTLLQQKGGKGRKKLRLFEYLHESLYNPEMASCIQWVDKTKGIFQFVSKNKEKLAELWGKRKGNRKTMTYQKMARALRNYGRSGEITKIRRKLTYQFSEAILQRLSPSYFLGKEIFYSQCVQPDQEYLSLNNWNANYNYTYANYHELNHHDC
# How it was run: as §1
# ELF4 = ELF4 (Homo sapiens, UniProt Q99607 1-663); settings: protein: recombinant; tags: N-terminal GST; dsDNA, one strand shown
# Sequence of ELF4 (Q99607 whole entry): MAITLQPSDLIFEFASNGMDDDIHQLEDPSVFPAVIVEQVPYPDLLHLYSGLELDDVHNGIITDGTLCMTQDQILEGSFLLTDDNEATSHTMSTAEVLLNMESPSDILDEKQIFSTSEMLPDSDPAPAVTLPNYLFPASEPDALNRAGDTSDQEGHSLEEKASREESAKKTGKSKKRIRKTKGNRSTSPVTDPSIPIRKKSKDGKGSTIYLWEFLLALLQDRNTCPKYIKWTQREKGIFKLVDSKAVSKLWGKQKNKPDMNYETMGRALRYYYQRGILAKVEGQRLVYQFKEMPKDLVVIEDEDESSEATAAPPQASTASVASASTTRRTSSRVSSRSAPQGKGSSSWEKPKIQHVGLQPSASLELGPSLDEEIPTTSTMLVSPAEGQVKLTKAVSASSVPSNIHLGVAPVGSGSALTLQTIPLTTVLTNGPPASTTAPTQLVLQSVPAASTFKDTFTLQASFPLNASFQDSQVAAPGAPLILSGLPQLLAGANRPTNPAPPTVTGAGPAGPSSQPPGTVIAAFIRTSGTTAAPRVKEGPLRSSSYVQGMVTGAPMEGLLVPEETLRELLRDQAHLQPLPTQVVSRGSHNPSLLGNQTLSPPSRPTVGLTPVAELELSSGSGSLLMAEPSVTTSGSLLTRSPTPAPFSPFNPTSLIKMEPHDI
# How it was run: as §1
# ELK4 = target: T3, ELK4 (Homo sapiens, UniProt P28324-2 1-405); settings: protein: recombinant; tags: N-terminal GST; dsDNA, one strand shown
# T3 sequence: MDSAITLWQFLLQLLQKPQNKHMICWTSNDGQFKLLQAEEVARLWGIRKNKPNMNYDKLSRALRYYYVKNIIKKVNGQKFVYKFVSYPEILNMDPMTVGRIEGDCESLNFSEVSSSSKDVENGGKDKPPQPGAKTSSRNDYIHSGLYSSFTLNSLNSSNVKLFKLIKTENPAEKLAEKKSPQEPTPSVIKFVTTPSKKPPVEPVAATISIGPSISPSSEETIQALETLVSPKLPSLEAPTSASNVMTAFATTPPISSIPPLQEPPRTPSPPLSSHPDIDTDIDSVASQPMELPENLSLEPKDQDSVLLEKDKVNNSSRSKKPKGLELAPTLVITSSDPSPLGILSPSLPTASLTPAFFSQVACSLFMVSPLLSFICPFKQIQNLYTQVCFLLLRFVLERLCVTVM
# How it was run: as §1
# ETV2 = target: T4, ETV2 (Homo sapiens, UniProt O00321 1-342); settings: protein: recombinant; tags: N-terminal GST; dsDNA, one strand shown
# T4 sequence: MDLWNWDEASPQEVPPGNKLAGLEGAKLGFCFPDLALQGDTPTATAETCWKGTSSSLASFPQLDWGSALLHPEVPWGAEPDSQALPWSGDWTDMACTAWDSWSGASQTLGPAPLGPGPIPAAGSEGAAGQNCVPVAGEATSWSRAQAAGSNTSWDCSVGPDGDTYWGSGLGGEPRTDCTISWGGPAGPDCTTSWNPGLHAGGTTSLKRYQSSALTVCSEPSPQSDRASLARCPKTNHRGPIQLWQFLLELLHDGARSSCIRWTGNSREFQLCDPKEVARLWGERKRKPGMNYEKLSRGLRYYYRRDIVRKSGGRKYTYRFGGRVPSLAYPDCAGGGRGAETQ
# How it was run: as §1
# ELF3 = target: T5, ELF3 (Homo sapiens, UniProt P78545 1-371); settings: protein: recombinant; tags: N-terminal GST; dsDNA, one strand shown
# T5 sequence: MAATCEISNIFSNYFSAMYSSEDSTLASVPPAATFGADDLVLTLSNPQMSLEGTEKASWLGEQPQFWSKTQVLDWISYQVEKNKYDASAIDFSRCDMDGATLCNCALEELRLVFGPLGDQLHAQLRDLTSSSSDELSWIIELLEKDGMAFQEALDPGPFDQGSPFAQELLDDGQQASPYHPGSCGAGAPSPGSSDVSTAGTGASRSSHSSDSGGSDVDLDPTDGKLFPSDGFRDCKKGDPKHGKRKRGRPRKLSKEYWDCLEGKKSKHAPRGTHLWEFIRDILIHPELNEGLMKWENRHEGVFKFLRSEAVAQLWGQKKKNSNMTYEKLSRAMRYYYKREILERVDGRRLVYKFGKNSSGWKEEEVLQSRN
# How it was run: as §1
# CRX = CRX (Homo sapiens, UniProt O43186 1-299); settings: protein: recombinant; tags: N-terminal GST; dsDNA, one strand shown
# Sequence of CRX (O43186 whole entry): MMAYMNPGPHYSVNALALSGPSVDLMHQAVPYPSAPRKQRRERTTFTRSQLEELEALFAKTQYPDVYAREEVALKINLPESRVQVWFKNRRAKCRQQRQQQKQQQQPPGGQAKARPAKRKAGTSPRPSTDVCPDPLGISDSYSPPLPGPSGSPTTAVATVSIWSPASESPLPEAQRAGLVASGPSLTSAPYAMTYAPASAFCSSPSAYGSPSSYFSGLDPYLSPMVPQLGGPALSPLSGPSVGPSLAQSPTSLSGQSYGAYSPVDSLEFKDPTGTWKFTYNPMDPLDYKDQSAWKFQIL
# How it was run: as §1
# ETV1 = ETV1 (Homo sapiens, UniProt P50549 1-477); settings: protein: recombinant; tags: N-terminal GST; dsDNA, one strand shown
# Sequence of ETV1 (P50549 whole entry): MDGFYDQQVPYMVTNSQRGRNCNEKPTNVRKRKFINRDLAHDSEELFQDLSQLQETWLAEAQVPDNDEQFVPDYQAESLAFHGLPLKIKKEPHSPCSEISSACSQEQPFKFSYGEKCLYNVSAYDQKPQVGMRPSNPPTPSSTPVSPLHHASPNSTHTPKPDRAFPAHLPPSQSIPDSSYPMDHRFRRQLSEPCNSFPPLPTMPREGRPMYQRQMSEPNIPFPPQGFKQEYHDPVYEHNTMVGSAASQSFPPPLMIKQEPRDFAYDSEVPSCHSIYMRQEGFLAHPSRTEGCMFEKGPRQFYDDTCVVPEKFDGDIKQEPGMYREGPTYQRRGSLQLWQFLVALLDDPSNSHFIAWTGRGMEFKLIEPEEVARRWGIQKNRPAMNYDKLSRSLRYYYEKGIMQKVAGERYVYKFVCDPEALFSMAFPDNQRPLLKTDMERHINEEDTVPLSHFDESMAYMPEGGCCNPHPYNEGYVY
# How it was run: as §1
sequence,measurement,setting,value
TGTCTA,binding signal,FEV,"1.14 fold enrichment (6-mer frequency, TF over GST control)"
same,binding signal,ETV5,"1.24 fold enrichment (6-mer frequency, TF over GST control)"
same,binding signal,HSF1,"1.15 fold enrichment (6-mer frequency, TF over GST control)"
same,binding signal,SPIC,"1.35 fold enrichment (6-mer frequency, TF over GST control)"
same,binding signal,ELF4,"1.2 fold enrichment (6-mer frequency, TF over GST control)"
same,binding signal,ELK4,"1.06 fold enrichment (6-mer frequency, TF over GST control)"
same,binding signal,ETV2,"1.34 fold enrichment (6-mer frequency, TF over GST control)"
same,binding signal,ELF3,"1.06 fold enrichment (6-mer frequency, TF over GST control)"
same,binding signal,CRX,"1.05 fold enrichment (6-mer frequency, TF over GST control)"
same,binding signal,ETV1,"1.24 fold enrichment (6-mer frequency, TF over GST control)"
